HIV Env fusion: inhibitors of HIV Env-mediated cell fusion; HeLa-JRFL Env/CEM21 cell fusion, luciferase; inhibition, % at 12.3 µM; 360,000 compounds, 1.1% hits; AID 651610;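 active = mean replicate inhibition score of at least 50 and every replicate individually at or above 50; inconclusive = only one of the two criteria met; inactive = mean below 50 and not all replicates reaching 50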
NSD2 inh: NSD2 (human) methyltransferase inhibition. NSD2 peptide methylation, AlphaScreen, 120 min. inhibition, % at 12.5 µM. 310,000 compounds, 0.54% hits; in the data active = inhibition above about 50%
ALR inh: inhibitors of human sulfhydryl oxidase ALR; 290,000 compounds, 3.8% hits; P55789; AID 485317; purified ALR, DTT oxidation, H2O2 HRP-luminol luminescence; inhibition, % (test concentration not listed);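 active = mean replicate inhibition above about 79%, with every replicate also reaching it, limit read from the data; inconclusive = only one of the two criteria met; inactive = mean below limit and not every replicate reaching it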
Target sequence (P55789 whole entry, looked up): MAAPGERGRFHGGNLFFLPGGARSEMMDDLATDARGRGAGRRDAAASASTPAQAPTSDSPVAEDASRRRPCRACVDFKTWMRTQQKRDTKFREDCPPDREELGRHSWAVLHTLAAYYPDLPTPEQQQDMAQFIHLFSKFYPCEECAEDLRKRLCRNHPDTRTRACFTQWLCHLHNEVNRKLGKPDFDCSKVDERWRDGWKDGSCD
PglD inh: blocks C. jejuni PglD acetyltransferase activity | purified PglD enzyme, DTNB colorimetric CoA detection | inhibition, % at 12.5 µM | 360,000 compounds, 0.098% hits; in the data active = inhibition above about 16%, passing the limit was not always enough; inconclusive = no clear call, values can overlap the other calls
F508del corr: correctors of CFTR F508del function in bronchial epithelial cells; CFBE cells, YFP halide quenching; stimulated with forskolin plus potentiator P3; % fluorescence drop versus neutral controls; activity (quench increase), % at 7.58 µM; 350,000 compounds, 0.36% hits; AID 720511;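 active = mean added fluorescence quench of at least 8% versus neutral control, with both replicates also reaching 8%; inconclusive = only one of the mean or replicate conditions met; inactive = mean below 8% and not both replicates reaching 8%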;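 note: cells transiently co-express mutant CFTR-F508del with the halide-sensitive YFP; corrector assay measuring rescue of mutant channel to the surface after 24 h compound exposure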
Casp6 inh: caspase-6 (human) enzyme inhibition. P55212. purified caspase-6, Z-VEID-R110 cleavage fluorescence. inhibition, % at 12.5 µM. 350,000 compounds, 0.53% hits;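 active = mean inhibition across replicates at least about 35%, with every replicate also reaching that limit, limit read from the data; inconclusive = only one of the two criteria met; inactive = neither criterion met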
Target sequence (P55212 24-179 limits assumed): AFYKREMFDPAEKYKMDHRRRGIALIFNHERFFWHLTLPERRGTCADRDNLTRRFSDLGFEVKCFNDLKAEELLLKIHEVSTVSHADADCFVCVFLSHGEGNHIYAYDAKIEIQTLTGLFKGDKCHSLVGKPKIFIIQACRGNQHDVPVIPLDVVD
Target sequence (P55212 194-293 limits assumed): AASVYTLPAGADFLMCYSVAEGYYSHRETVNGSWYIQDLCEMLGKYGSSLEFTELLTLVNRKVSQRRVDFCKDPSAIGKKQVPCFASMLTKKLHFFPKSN
PglD inh SP: confirmation of Campylobacter jejuni PglD acetyltransferase inhibitors. shares compounds with PglD inh. Purified C. jejuni PglD, DTNB absorbance 412 nm. inhibition, % at 20 µM. 320 tested, under 10 active. AID 743156;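 active = mean inhibition across replicates of at least 20% with every single replicate also at 20% or more; inconclusive = mean inhibition at least 20% but some replicate falls below 20%; inactive = mean inhibition under 20% and not all replicates reach it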;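 note: initial rate of CoA release by acetyl transfer from AcCoA to the UDP-4-amino sugar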
Large screens that a line does not name were inactive (follow-up assays come after a bar, where shown). Rows were chosen to be rich in hits. Some 4.1% of all compounds tested hit in one or more screens of this group.

O=C(CSCCO)Nc1cccc(C(F)(F)F)c1	PglD inh 23 (no result: F508del corr, Casp6 inh) | PglD inh SP inactive
O=C(NC1CCCCC1)c1cccc(NC(=O)c2ccccc2Cl)c1	PglD inh 22 (no result: ALR inh) | PglD inh SP inactive
CNS(=O)(=O)c1cc(S(=O)(=O)NC)c2cccc3c2c1NC3=O	PglD inh 77 | PglD inh SP inactive
Nn1cnnc1N/N=C/c1ccc(F)cc1	none
O=C(NCc1cccc(Cl)c1)c1ccc(-n2cncn2)c2ccoc12	PglD inh 22 (no result: ALR inh) | PglD inh SP inactive
COC(=O)c1cccc(NC(=S)NCCC2=CCCCC2)c1	PglD inh 66 (no result: HIV Env fusion, F508del corr) | PglD inh SP inactive
C[C@@H]1CN([C@@H](C)CO)C(=O)c2cc(Br)cnc2O[C@H]1CN(C)C(=O)C1CCC1	none (no result: NSD2 inh, ALR inh, PglD inh, Casp6 inh)
C/C(=N/OCO/N=C(/C)c1ccc(F)cc1)c1ccc(F)cc1	PglD inh 26 | PglD inh SP inactive
CN(C)c1nc(OCC(=O)NC(C)(C)C)nc(N(C)C)n1	PglD inh 22 (no result: HIV Env fusion, F508del corr, Casp6 inh) | PglD inh SP inactive
O=C1Nc2ccccc2N=C(c2ccc3c(c2)OCO3)C1N(C(=O)c1ccnc2ccccc12)c1ccccc1 (stereo unspecified)	none (no result: NSD2 inh, ALR inh)
CC(=O)C1=C(O)C(=O)N(c2cccc(C(=O)O)c2)C1c1ccc(F)cc1 (stereo unspecified)	PglD inh 21 | PglD inh SP inactive
Cn1c(CC(=O)Nc2ccccc2Cl)nnc1SCC(=O)Nc1nncs1	PglD inh 26 | PglD inh SP inactive
Cc1c(C(=O)O)sc2nc(/C=C/c3cccc(O)c3)[nH]c(=O)c12	PglD inh 45 (no result: ALR inh) | PglD inh SP 79
CCCCc1ccc(S(=O)(=O)NC(=O)C2(C)CCN2C(=O)CCc2cccs2)cc1 (stereo unspecified)	PglD inh 69 (no result: ALR inh) | PglD inh SP inactive
COc1ccc(CCCNC(=O)C2(C)Cc3c(-c4ccc5c(c4)OCO5)ccnc3O2)cc1 (stereo unspecified)	PglD inh 22 (no result: ALR inh) | PglD inh SP inactive
COc1cccc(C(=O)NNC(=O)C(=O)Nc2cccc(Cl)c2C)c1	PglD inh 22 (no result: ALR inh) | PglD inh SP inactive
Cc1nc([N+](=O)[O-])c(Sc2nc3ccccc3n2C)n1Cc1ccccc1	ALR inh 98, PglD inh 30 (no result: F508del corr) | PglD inh SP inactive
Cc1ccc(CSc2ccc(-c3ccco3)nn2)cc1	none (no result: HIV Env fusion)
CN1c2ccccc2C(O)=C(C(=S)Nc2ccccc2)S1(=O)=O	none (no result: NSD2 inh, F508del corr, Casp6 inh)
C#CC1CCCCC1NC(=O)Nc1cnccc1C(F)(F)F (stereo unspecified)	PglD inh 20 | PglD inh SP inactive
COC(=O)C(=N/Nc1ccccc1C(=O)OC)/C(C)=N/O	PglD inh 20 | PglD inh SP inactive
CCC(OC(=O)c1ccco1)C(=O)NCc1ccc2c(c1)OCO2 (stereo unspecified)	PglD inh 22 (no result: ALR inh) | PglD inh SP inactive
CCCCN1C(=O)c2ccc(C(=O)Nc3ccc(C)c(S(=O)(=O)N(C)C)c3)cc2C1=O	PglD inh 25 (no result: F508del corr, Casp6 inh) | PglD inh SP inactive
C[C@H]1CN([C@@H](C)CO)C(=O)c2cc(-c3ccc(C#N)cc3)cnc2O[C@H]1CN(C)Cc1cncnc1	none (no result: NSD2 inh, ALR inh, PglD inh, Casp6 inh)
O=C(NCC1CCCO1)c1ccc2c(c1)N(Cc1ccc(Cl)cc1)CCS2 (stereo unspecified)	none (no result: ALR inh)
CO[C@@H]1CN(C)C(=O)c2ccc(NC(=O)Nc3ccccc3)cc2OC[C@@H](C)N(CC2CC2)C[C@@H]1C	none (no result: NSD2 inh, ALR inh)
CCn1c(=O)cc(OCC(=O)NCCCN2CC(C)CC(C)C2)c2ccccc21 (stereo unspecified)	none (no result: F508del corr, Casp6 inh)
O=C(NC(=S)NNC(=O)c1ccccc1O)c1cccc([N+](=O)[O-])c1	none (no result: ALR inh)
CCc1ccc(/C=C2\SC(=S)N(CCCC(=O)Nc3cc(C)on3)C2=O)cc1	PglD inh 21 (no result: ALR inh) | PglD inh SP inactive
COc1ccc(C(=O)Nc2ccccc2N2CCOCC2)cc1S(=O)(=O)N1CCCC1	none
CCOC(=O)N1CCC(N2C(=O)c3ccccc3C2Nc2ccccc2)CC1 (stereo unspecified)	none (no result: HIV Env fusion, NSD2 inh, ALR inh)
COc1ccc(S(=O)(=O)N(C)C[C@@H]2Oc3ccc(NS(=O)(=O)c4ccccc4)cc3CC(=O)N([C@@H](C)CO)C[C@H]2C)cc1	F508del corr inconclusive (no result: NSD2 inh, ALR inh)
CC1=NN(c2cccc(F)c2)C(=O)/C1=C/c1ccc(N(C)C)cc1	none
CNC(=O)CCCc1nc(-c2ccccc2Cl)no1	PglD inh 24 (no result: F508del corr) | PglD inh SP inactive
CCOC(=O)C1=C(C)N(c2ccccc2)C(=O)NC1c1cccc([N+](=O)[O-])c1 (stereo unspecified)	PglD inh 21 (no result: ALR inh, F508del corr, Casp6 inh) | PglD inh SP inactive
O=C(C[C@@H]1C[C@H]2c3cc(NS(=O)(=O)c4ccc(F)cc4)ccc3O[C@H]2[C@H](CO)O1)NCc1cccc(F)c1	none (no result: NSD2 inh, ALR inh)
CCOc1ccc2[nH]c3nc(SCC(=O)NCC4CCCO4)nnc3c2c1 (stereo unspecified)	PglD inh 24 | PglD inh SP inactive
CCCNC(=O)c1ccc2c(=O)c(O)c(-c3ccc(C)cc3)[nH]c2c1	none (no result: NSD2 inh)
CCCCc1nc2cc(C(=O)N3CCC[C@H]3CO)ccc2o1	none
O=C(Nc1ccc(C(=O)N2CCOCC2)cc1)Nc1cccc(Cl)c1	PglD inh 25 (no result: F508del corr, Casp6 inh) | PglD inh SP inactive
COc1ccc(C(=O)Nc2ccccc2NC(=O)c2ccc(OC)cc2)cc1	none
S=C(NCc1cccs1)NCC1CCCO1 (stereo unspecified)	none (no result: ALR inh, PglD inh)
CC1CN(c2ccc([N+](=O)[O-])c(NCCOc3ccc(Cl)cc3)c2)CC(C)N1 (stereo unspecified)	none
CCCCNC(=S)NNc1c(Cl)cc(Cl)cc1Cl	PglD inh 23 | PglD inh SP inactive
Cc1cc(C)cc(Nc2ccc(C(=O)O)cc2N)c1	none (no result: HIV Env fusion, ALR inh, F508del corr, Casp6 inh)
CC1CN2C(c3ccc([N+](=O)[O-])cc3)=CSC2=N1 (stereo unspecified)	PglD inh 75 | PglD inh SP inactive
O=C(OCC(=O)N1CCC(Cc2ccccc2)CC1)c1ccc(O)cc1	PglD inh 24 (no result: ALR inh) | PglD inh SP inactive
O=[N+]([O-])c1ccc(O)c(-c2cc(C(F)(F)F)nc(-c3ccccc3)n2)c1	HIV Env fusion 60, PglD inh 25 | PglD inh SP inactive
COc1cccc(CN(C)C[C@@H]2OCc3ccccc3-c3c(n(C)c4ccccc34)C(=O)N([C@H](C)CO)C[C@@H]2C)c1	none (no result: HIV Env fusion, NSD2 inh, ALR inh, PglD inh)
CCOc1cc2c(C#N)c(N(CC)CC)nc(N)c2c(N)n1	none (no result: NSD2 inh, Casp6 inh)
CC(=O)c1ccc(N2CCN(CCC#N)CC2)c(F)c1	PglD inh 26 (no result: HIV Env fusion, F508del corr, Casp6 inh) | PglD inh SP inactive
CN(Cc1nc2ccccc2c(=O)[nH]1)C(=O)c1ccc(S(=O)(=O)N(C)C)cc1	none (no result: F508del corr, Casp6 inh)

Bioassay records (PubChem BioAssay)
